Results from PubChem BioAssay AID547 (Emory University Molecular Libraries Screening Center, 2006).
Screen size: about 1,300 compounds; about 10 (0.8%) were called active. How the calls were made is not given here. The entries come from a sample that favours actives as a whole.

Target: Chaperone protein DnaK (Escherichia coli (strain K12)) (UniProt P0A6Y8)
Assay: blockers of bacterial DnaK function – luminescence, E. coli K12, primary screen (AID 547);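 further: tested at 10 µM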
Details: DnaK chaperone assay, luminescence read-out; active compounds read low

Row | Structure (SMILES) | luminescence
1 | CCC1(O)CC2CN(CCc3c([nH]c4ccccc34)[C@@](C(=O)OC)(c3cc4c(cc3OC)N(C)C3[C@]45CCN4CC=C[C@@](CC)([C@@H](OC(C)=O)[C@]3(O)C(=O)OC)[C@H]45)C2)C1 (stereo partly specified) | 2.4e+06 cps (inactive)
2 | COc1ccc(NC(=O)/C=C/c2ccc(Cl)cc2)cc1 | 2.8e+06 cps (inactive)
3 | CN1CCCC1CCOC(C)(c1ccccc1)c1ccc(Cl)cc1 (stereo unspecified) | 2.5e+06 cps (inactive)
4 | CC(=O)N[C@@H](Cc1c[nH]c2ccccc12)C(=O)OCc1cc(C(F)(F)F)cc(C(F)(F)F)c1 | 2.8e+06 cps (inactive)
5 | COC(=O)C(N)Cc1ccc(Cl)cc1 (stereo unspecified) | 2.2e+06 cps (inactive)
6 | COc1ccc(CCN(C)CCCC(C#N)(c2cc(OC)c(OC)c(OC)c2)C(C)C)cc1OC (stereo unspecified) | 2.5e+06 cps (inactive)
7 | NC(=O)CC[C@H](N)C(=O)O | 2.9e+06 cps (inactive)
8 | O=Nc1c(-c2c(O)[nH]c3ccccc23)[nH]c2ccccc12 | 2.9e+06 cps (inactive)
9 | C=CC[C@H](N)C(=O)O | 2.5e+06 cps (inactive)
10 | Nc1nc(Cl)nc2c1ncn2[C@@H]1O[C@H](CO)[C@H](O)C1O (stereo partly specified) | 2.7e+06 cps (inactive)
11 | O=C(/C=C/c1ccc(O)c(O)c1)OCCc1ccccc1 | 3e+06 cps (inactive)
12 | CCOC(=O)Nc1ccc(NCc2ccc(F)cc2)nc1N | 2.9e+06 cps (inactive)
13 | CCCCCCCC/C=C\CCCCCCCC(=O)NCCO | 2.9e+06 cps (inactive)
14 | CNC(=O)[C@H]1O[C@@H](n2cnc3c(N)ncnc32)C(O)[C@H]1O (stereo partly specified) | 2.5e+06 cps (inactive)
15 | Cc1nc2n(c(=O)c1CCN1CCC(c3noc4cc(F)ccc34)CC1)CCCC2 | 2.6e+06 cps (inactive)
16 | O=c1onc2cnc3ccccc3n12 | 2.2e+06 cps (inactive)
17 | Nc1c(S(=O)(=O)O)cc(Nc2ccc(Nc3nc(Cl)nc(Nc4ccc(S(=O)(=O)O)cc4)n3)c(S(=O)(=O)O)c2)c2c1C(=O)c1ccccc1C2=O | 1.6e+06 cps (active)
18 | O=C1C2C=CC=CC2=NC(=S)N1CCN1CCC(=C(c2ccc(F)cc2)c2ccc(F)cc2)CC1 (stereo unspecified) | 2.9e+06 cps (inactive)
19 | CCCCCCC/C=C\CCCCCCCCC(=O)O | 1.7e+06 cps (active)
20 | CC(CCc1ccccc1)NCC(O)c1ccc(O)c(C(N)=O)c1 (stereo unspecified) | 2.8e+06 cps (inactive)
21 | N[C@@H](Cc1c[nH]c2ccccc12)C(=O)O | 2.2e+06 cps (inactive)
